Each structure is given as a SMILES string. The campaign covered roughly 310,000 compounds. About 17,000 (5.5%) were called active. A call without a number means that no potency is given here. Another 11% or so got no clear call; they are omitted. The full list was thinned out, with actives kept by preference. A number with no mark means an inactive call. Calls follow the shape of the dose curve; as a rule, active = well fitted inhibition curve with a large enough effect; inconclusive = small, poorly fitted or top-dose-only effect, or effect the other way; inactive = no such curve, though single readings can be large or run the other way.

The source of these data is PubChem BioAssay AID2551 (National Center for Advancing Translational Sciences (NCATS), 2010).
Potency is read from the fitted curve at half-maximal effect.

Nuclear receptor ROR-gamma (Mus musculus), sequence (P51450 whole entry, looked up, the tested form may be a part): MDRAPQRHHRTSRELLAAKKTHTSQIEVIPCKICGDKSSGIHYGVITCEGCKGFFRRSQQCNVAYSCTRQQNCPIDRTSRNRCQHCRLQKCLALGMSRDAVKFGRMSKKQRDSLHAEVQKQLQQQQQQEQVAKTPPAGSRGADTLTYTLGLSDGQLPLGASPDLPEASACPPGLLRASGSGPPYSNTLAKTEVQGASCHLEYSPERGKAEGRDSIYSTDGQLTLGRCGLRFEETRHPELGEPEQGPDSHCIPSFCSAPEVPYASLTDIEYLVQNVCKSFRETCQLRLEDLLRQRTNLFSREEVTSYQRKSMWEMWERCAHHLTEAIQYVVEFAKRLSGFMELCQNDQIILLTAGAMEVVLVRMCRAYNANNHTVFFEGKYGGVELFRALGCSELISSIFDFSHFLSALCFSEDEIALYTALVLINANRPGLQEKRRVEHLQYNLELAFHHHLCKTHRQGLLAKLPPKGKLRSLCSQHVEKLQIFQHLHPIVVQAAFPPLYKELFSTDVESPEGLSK

The experiment concerns the target Nuclear receptor ROR-gamma (Mus musculus) (UniProt P51450). In words: qHTS for inhibitors of ROR gamma transcriptional activity. Also: nearly all actives have a fitted effect of over 60% in size. The settings on record: Drosophila S2 Gal4-RORgamma UAS-luciferase reporter, 20 h; series mostly up to 53.6 µM. An outline of the steps:
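Compounds are pin-transferred onto Drosophila Schneider cells expressing a copper-inducible Gal4–ROR gamma transactivation domain fusion. After 1 hr, copper sulfate is added to 700 uM final; luciferase is read 20 hr later.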
A general note: qHTS replaces the single test concentration by a dilution series.
On to `CNC(=O)[C@]1(C(F)(F)F)C[C@H](CCc2ccccc2)CCCO1`, for which the Potency entry was “inactive”.

Consider `Cn1c(CSCC(=O)Nc2ccccc2)nnc1SCc1ccccc1`, for which the Potency entry was “inactive”.

`S=C(NN=C1CCN(Cc2ccccc2)CC1)NC1CCCCC1`: the Potency was 2.24 µM (active).

Regarding `CN(C)CCCn1c(=O)n(Cc2ccccc2)c(=O)c2c3c(sc21)CCCCC3`, the Potency result was “inactive”.

As for `CCn1c(SCC(=O)NNC(=O)c2ccc(OC)cc2)nnc1C(C)C`, the Potency result is “inactive”.

For `Cc1cccc(-c2cc(=O)c3cc(C)ccc3o2)c1`, the Potency entry was “inactive”.

In the case of `O=C1Nc2cc(C(=O)N3CCN(c4ccc(F)cc4)CC3)ccc2NC1CSCc1cccc(F)c1` (configuration not stated), the Potency result was “inactive”.

Consider `CC(=O)Nc1cccc(/C(C)=N/NC(=O)c2ccccc2Cl)c1`, for which the Potency entry is “inactive”.

In the case of `CNC(=O)C(NC(=O)c1ccccc1)=C(C)C`, the Potency result was “inactive”.

On to `CCc1ccc(NC(=O)CSc2nc3ccccc3c(=O)n2CCN2CCOCC2)cc1`, for which the Potency entry was “inactive”.

Consider `Cc1cc(Br)ccc1NC(=S)NC1CCCC1`, for which the Potency was 3.16 µM (active).

Regarding `C=CCn1c(=S)[nH]c2scc(-c3ccco3)c2c1=O`, the Potency was 1.58 µM (active).

Turning to `Cc1noc(NS(=O)(=O)c2ccc(N/C=C/C(=O)c3ccccc3)cc2)c1C`, the Potency result was “inactive”.

For the compound `CSCc1cc(N(C)C)nc(SCc2ccc(Cl)cc2Cl)n1`, the Potency was 8.91 µM (active).

In the case of `COc1cccc(OCc2cc(C(=O)N3CCN(C(=O)c4ccco4)CC3)no2)c1`, the Potency entry is “inactive”.

On to `CC(=O)Nc1cccc(C(=O)Nc2nc(C)cs2)c1`, for which the Potency entry is “inactive”.

As for `COc1cc(NC(=O)CSc2ccc(-c3cccnc3)nn2)cc(OC)c1`, the Potency entry is “inactive”.

As for `COc1ccccc1C(=O)OCC(=O)NCCNC(=O)COC(=O)c1ccccc1OC`, the Potency entry is “inactive”.

Consider `CN(C)c1ccc(CNC(=O)CN2C(=O)COc3ccc(S(=O)(=O)N4CCCC4)cc32)cc1`, for which the Potency entry is “inactive”.

In the case of `O=C1c2ccccc2NC(c2ccccc2O)N1NS(=O)(=O)c1ccccc1` (configuration not stated), the Potency entry is “inactive”.

Regarding `O=C(/C=C/c1ccc(F)cc1)NC(=S)NNC(=O)c1cccnc1`, the Potency was 11.2 µM (active).

As to `COCCCNC(=S)NNC(=O)C(O)(c1ccccc1)c1ccccc1`, the Potency result was “inactive”.

`COc1ccc(NS(=O)(=O)c2cccc3nsnc23)cc1Cl`: the Potency result is “inactive”.

Turning to `CCCc1nc2ccccc2c(=O)n1/N=C/c1ccc(O)c(O)c1`, the Potency result was “inactive”.

Take `COc1ccc(NC(=S)NCCNC(C)=O)cc1`: the Potency entry is “inactive”.

Regarding `CC(C)c1nnc(NC(=O)CCC(=O)N2CCN(c3cccc(Cl)c3)CC2)s1`, the Potency entry is “inactive”.

Turning to `Cc1ccc(N(C(=O)CNC(=O)c2ccco2)C(C(=O)NC2CCCC2)c2ccncc2)cc1` (configuration not stated), the Potency result is “inactive”.

Consider `Cc1ccc(NC(=O)CCN2C(=O)c3ccccc3C2=O)cc1C`, for which the Potency result is “inactive”.

On to `CCc1nn(CCCC(=O)Nc2ccc(C)c(C)c2)c(=O)c2cc3occc3n12`, for which the Potency entry was “inactive”.

Take `Cc1cccc(NC(=S)Nc2ccc3cn[nH]c3c2)c1`: the Potency entry was “inactive”.

In the case of `Nc1nc(SCC(=O)Nc2ccc(Cl)cc2C(F)(F)F)n[nH]1`, the Potency entry was “inactive”.

As to `Cc1cc(=O)[nH]c(=S)[nH]1`, the Potency entry is “inactive”.

For the compound `CCCc1ccc(OCC(=O)NNC(=S)NC(=O)c2ccco2)cc1`, the Potency is 12.6 µM (active).

In the case of `CCCn1cc(S(=O)(=O)c2ccc(C)cc2)c(=O)c2cc(OCC)ccc21`, the Potency result is “inactive”.

`Cc1ccc(-c2noc(C3CCCN(C(=O)c4cccc(Cl)c4)C3)n2)o1` (configuration not stated): the Potency result is “inactive”.

As to `CC(=O)Nc1ccc(C(=O)Nc2nc(-c3cc(C)n(Cc4ccccc4)c3C)cs2)cc1`, the activity change, negative = inhibition was 3.29% [at 10 µM].

Consider `Cn1cc(C(=O)c2ccc(Cl)cc2Cl)cc1C(=O)NN`, for which the Potency result was “inactive”.

As for `Cc1[nH]n(-c2ccccc2)c(=O)c1/C=N/NC(=O)c1ccoc1C`, the Potency was 0.251 µM (active).

As to `CCN(CC)c1ccc(C(=O)Nn2c(C)nc3ccccc3c2=O)cc1`, the Potency result is “inactive”.

Consider `Cc1ccc(-c2csc(NNC(=O)c3ccccc3)n2)cc1`, for which the Potency was 5.01 µM (active).

As to `CN(C(=O)c1ccccn1)c1nnc(-c2ccccn2)s1`, the Potency is 10 µM (active).

`COc1cc(SC#N)ccc1N=Cc1c(C)[nH]n(-c2ccc(C)cc2)c1=O`: the Potency was 6.31 µM (active).

For `Cc1ccccc1NC(=O)CCOc1ccccc1`, the Potency entry is “inactive”.

`Cc1cc(C)nc(Nc2ncn[nH]2)n1`: the Potency entry was “inactive”.

With `CC(=O)c1ccc(NC(=O)CCNS(=O)(=O)c2cc(Br)cnc2N)cc1`, the Potency result was “inactive”.

For `CC1(C)Cc2c(sc3nc4n(c(=N)c23)CCCCC4)CO1`, the Potency entry is “inactive”.

Consider `Cc1cccc(C(=O)NNC(=O)c2cccc([N+](=O)[O-])c2)c1`, for which the Potency entry is “inactive”.

Take `CC(C)=C(NC(=O)c1ccccc1)C(=O)N/N=C(\C)c1ccccc1O`: the Potency was 0.891 µM (active).

With `COc1ccc(OCC(O)CN(C)C(=O)C(C)Oc2ccccc2)cc1` (configuration not stated), the Potency result was “inactive”.

Consider `CC(C)=CCN1CCN(Cc2cc3ccccc3[nH]2)CC1CCO` (configuration not stated), for which the Potency entry was “inactive”.

For `C[C@H](NC(=O)C1CC(=O)N(c2ccc3c(c2)OCO3)C1)C(=O)NCc1ccco1` (some centres not stated), the Potency result was “inactive”.

`Cc1cc2oc(=O)cc(CN3CCN(Cc4ccccc4)CC3)c2cc1C`: the Potency entry was “inactive”.

Consider `O=C(O)c1cc(S(=O)(=O)NC2CCCc3ccccc32)ccc1O` (configuration not stated), for which the Potency result was “inactive”.

Turning to `CCN1CCN(c2ccc(NC(=O)c3cnccn3)cc2)CC1`, the Potency result was “inactive”.

Consider `COc1ccc(OCCCCN2CCC(C)CC2)cc1`, for which the Potency entry was “inactive”.

For `Cc1ccc(C(=O)NC(=S)Nc2ccc(N3CCOCC3)cc2)cc1`, the Potency is 6.31 µM (active).

For the compound `Cc1ccc(S(=O)(=O)NCCC(=O)Nc2ccc(C)c(Cl)c2)cc1C`, the Potency entry was “inactive”.

As for `O=C(NCCc1c[nH]c2ccccc12)c1cccc(Br)c1`, the Potency entry is “inactive”.

`CC(C)[C@H](NC(=O)N1CCn2c1nc1ccccc12)C(=O)NCc1ccc2c(c1)OCO2`: the Potency entry was “inactive”.

Turning to `C[C@H](NC(=O)C1CC(=O)N(c2ccc3c(c2)OCCO3)C1)C(=O)N1CCC(C(=O)O)CC1` (some centres not stated), the Potency result is “inactive”.

`O=C1CCN(Cc2ccccc2)CCN1[C@H](CSc1ccccc1)c1ccccc1`: the Potency entry is “inactive”.

Consider `OCCCN1c2ccccc2Nc2nnc(-c3ccccc3)cc21`, for which the Potency is 10 µM (active).

In the case of `CCOC(=O)c1c(S(=O)(=O)Nc2ccc(CN3CCC(C)CC3)cc2)c(C)n(C)c1C`, the Potency result was “inactive”.

As to `Cc1cc(C)n(CC(=O)Nc2ccc([N+](=O)[O-])cc2)n1`, the Potency entry was “inactive”.

With `COC(=O)c1sccc1NC(=S)Nc1ccc(C)cc1`, the Potency entry was “inactive”.

With `COc1ccc(C(=O)CC(=O)c2ccc(C)cc2)c(O)c1`, the Potency was 10 µM (active).

As for `NS(=O)(=O)c1ccc(NC(=S)Nc2ccc(Br)c(Cl)c2)cc1`, the Potency result was “inactive”.

As for `COc1ccc(C2NC(=O)N(C)C(C)=C2[N+](=O)[O-])cc1` (configuration not stated), the Potency entry is “inactive”.

For `CN(CC(=O)Nc1ccc(Cl)cc1)C(=O)CNC(=O)c1ccc2ccccc2c1`, the Potency result was “inactive”.

Take `CC(c1ccccn1)N(C)C(=O)c1ccc2nc(Cc3cccc(Cl)c3)oc2c1` (configuration not stated): the Potency entry is “inactive”.

Regarding `CCCCn1c(=S)[nH]c2ncccc2c1=O`, the Potency is 2 µM (active).

`CCc1ccccc1NC(=O)CSc1nnc(-c2ccncc2)o1`: the Potency result is “inactive”.

For the compound `CC1CCN(CCCn2c(SCC(=O)NC3CCCC3)nc3ccccc3c2=O)CC1`, the Potency entry was “inactive”.

In the case of `CCOC(=O)c1ccc2[nH]c3c(c2c1)CCCC3NC=O` (configuration not stated), the Potency entry was “inactive”.

`COc1ccc(CCNS(=O)(=O)c2ccc(F)cc2)cc1OC`: the Potency entry was “inactive”.

With `CCOC(=O)C1=C(c2ccc(OC)cc2)C(=O)c2ccccc2C1=O`, the Potency was 6.31 µM (active).

As for `Cc1cc(C(=O)NCCCc2ccccc2)no1`, the Potency entry was “inactive”.

For the compound `O=C1CSc2ccc(S(=O)(=O)NCc3ccccc3)cc2N1`, the Potency entry was “inactive”.

Regarding `Cc1ccc(NS(=O)(=O)c2ccc(-c3coc(C)n3)cc2)c(C)c1`, the Potency result is “inactive”.

For the compound `Cn1c(=O)c2ccccc2n(CC(=O)Nc2ccc3c(c2)OCCO3)c1=O`, the Potency result was “inactive”.

With `C=CCn1c(SCC(=O)NC23CC4CC(CC(C4)C2)C3)nc(O)cc1=O`, the Potency result was “inactive”.

Consider `O=C1COc2ccc(S(=O)(=O)Nc3ccc(OC(F)(F)F)cc3)cc2N1`, for which the Potency entry was “inactive”.

Take `Cc1cc2ccccn2c1C(=O)c1cccc(F)c1`: the Potency result is “inactive”.

On to `CC(=O)Nc1ccc(/C=N/Nc2ccc(C(=O)c3c(C)cc4ccccn34)cc2[N+](=O)[O-])cc1`, for which the Potency entry is “inactive”.

As to `C=CCn1c(=O)c(C(=O)Nc2ncccc2O)c(O)c2ccccc21`, the Potency result was “inactive”.

Consider `O=C(Cc1ccccc1)Nc1ccc(NC(=O)c2cccnc2)cc1`, for which the Potency result is “inactive”.

For `CC(=O)Nc1cccc(NC(=O)CSc2nccn2Cc2ccc(F)cc2)c1`, the Potency result is “inactive”.

For `CCc1nnc(NS(=O)(=O)c2ccc(NC(=S)NC(=O)/C=C/c3cccs3)cc2)s1`, the Potency entry was “inactive”.

As to `COc1cc(CN2CCCC(C(=O)c3ccc(SC)cc3)C2)cc(Cl)c1O` (configuration not stated), the activity change, negative = inhibition was -3.37% [at 1.91 µM].

On to `CCn1c(=O)n(CC)c2cc(N3CCCC3)c(NC(=O)c3ccccc3Br)cc21`, for which the Potency result was “inactive”.

For `O=C(O)/C=C/c1ccc2c(c1)OCCO2`, the Potency entry is “inactive”.

For the compound `O=C(c1cccc([N+](=O)[O-])c1)N1CCN(Cc2ccccc2)CC1`, the Potency entry was “inactive”.

For `Cc1cccc(NC(=O)NC2(C)CCS(=O)(=O)C2)c1` (configuration not stated), the Potency entry was “inactive”.

For the compound `CCOc1ccccc1-c1cc(C(=O)N2CCOCC2)c2ccccc2n1`, the Potency result was “inactive”.

As for `CCN1CCN(C(=O)C2CCCN(S(=O)(=O)c3ccc(OC)c(OC)c3)C2)CC1` (configuration not stated), the Potency entry was “inactive”.

As for `COc1ccc(C(=O)NCCCN2CCOCC2)cc1Br`, the Potency entry was “inactive”.

Consider `COCCCNC(=S)NCCNc1nc2cc(C)c(C)cc2cc1C#N`, for which the Potency is 15.8 µM (active).

As to `CCOC(=O)C1CCCN(C(=O)/C=C/c2ccc(OC)cc2)C1` (configuration not stated), the Potency entry was “inactive”.

As to `CC1CCCN(S(=O)(=O)c2ccc(C(=O)Nc3nnc(-c4ccncc4)o3)cc2)C1` (configuration not stated), the Potency entry was “inactive”.

Consider `CCc1ccc(NC2Nc3cc(C)nn3S2)cc1` (configuration not stated), for which the Potency is 1.58 µM (active).

Regarding `Cc1cccc(OCC(=O)NCCNC(=O)c2cccnc2)c1`, the Potency result is “inactive”.

Turning to `CCCCC(=O)Nc1nnc(S(=O)(=O)N(C)Cc2ccco2)s1`, the Potency entry was “inactive”.

Consider `O=C(c1ccco1)N1CCN(Cc2cccc(C(F)(F)F)c2)CC1`, for which the Potency result is “inactive”.

On to `COc1ccc2oc(C(=O)NCc3ccco3)c(C)c2c1`, for which the Potency result is “inactive”.

Turning to `CN(Cc1ccc(F)cc1Cl)S(=O)(=O)c1cccs1`, the Potency entry is “inactive”.

For the compound `Oc1ccccc1/C=N/n1c(-c2cccs2)n[nH]c1=S`, the Potency was 10 µM (active).

For `COc1ccc(C(=O)NC2CCN(C(=S)NCCc3ccccc3)CC2)cc1`, the Potency result was “inactive”.
